Screens from PubChem.
aSyn UTR act: Activators via SNCA 5'UTR binding, MLPCN | AID 1814 | alpha-synuclein 5'UTR reporter, activators screen | activity score, % (tested at 7.5 µM), hits read low | hit rate 7.1% among 300,000; in the data active = activity score below about -60%
Starred values were filed as active, the others as inactive. A selection follows.

Results for CC(C)COc1ccc(C(=O)Nc2ccc(SC(F)F)cc2)cc1 ?
aSyn UTR act: -90.2*

Results for Cc1ccccc1Nc1nc(N)nc(COC(=O)c2cccn2C)n1 ?
aSyn UTR act: -122.0*

What do the screens show for `Cc1nn(-c2ccccc2)c(N)c1N=Nc1ccc(Cl)cc1`?
aSyn UTR act: -175.5*

What do the screens show for `Cc1ccc(NCCC(=O)c2ccccc2)cc1Cl`?
aSyn UTR act: -133.9*

What do the screens show for `O=C(CNC(=O)c1ccco1)Nc1ccc(Cl)cc1`?
aSyn UTR act: -69.6*

How did COc1nc(Nc2ccc(C(C)C)cc2)nc(OC)n1 do in these assays?
aSyn UTR act: -111.3*

Results for O=C(Nc1ccc(-n2ccc(C(F)(F)F)n2)cc1)Nc1cccc(Cl)c1 ?
aSyn UTR act: -81.0*

Results for Cc1csc(NC(=O)c2nc3nccc(C)n3n2)n1 ?
aSyn UTR act: -147.2*

How did CCCC[n+]1c(-c2ccc(Cl)cc2Cl)csc1Nc1ccccc1 do in these assays?
aSyn UTR act: -127.7*

How did COc1cc(C)c(Cl)c(C)c1S(=O)(=O)NC1CC(C)(C)NC(C)(C)C1 do in these assays?
aSyn UTR act: -159.9*

What do the screens show for `CCN1C(=O)/C(=C/C=C2/CCCN2C)OC1=S`?
aSyn UTR act: -151.7*

How did C/C(=N/NC(=O)c1ccncc1)c1ccc(NC(=O)c2ccc(Cl)cc2Cl)cc1 do in these assays?
aSyn UTR act: -184.7*

How did CN1CCN(C(=O)CCCN2C(=O)/C(=C/c3cccc(Br)c3)SC2=S)CC1 do in these assays?
aSyn UTR act: -218.5*

How did COC(=O)CCCNC(=O)c1ccc2oc(CCCc3ccccc3)nc2c1 do in these assays?
aSyn UTR act: -62.1*

What do the screens show for `O=C(N/N=C/c1ccc2c(c1)OCO2)c1cccc(NC(=O)c2ccccc2Cl)c1`?
aSyn UTR act: -157.9*

Results for COc1cc(Cl)c(C)cc1NC(=O)c1ccc2c(c1)OCO2 ?
aSyn UTR act: -84.2*

How did CCn1c(-c2ccccc2)csc1=Nc1ccc(O)cc1 do in these assays?
aSyn UTR act: -139.0*

What do the screens show for `COc1cccc(-c2cc(C(=O)Nc3ccccc3SC)no2)c1`?
aSyn UTR act: -141.1*

How did CC(=O)Nc1ccc(N=Nc2ccc(O)cc2)cc1 do in these assays?
aSyn UTR act: -87.2*

What do the screens show for `COc1ccc(-c2cc(C(F)(F)F)nc(S(=O)(=O)CCC(=O)N3CCOCC3)n2)cc1`?
aSyn UTR act: -76.2*

How did Cn1cnnc1SCc1ccc(-c2ccc(Br)cc2)o1 do in these assays?
aSyn UTR act: -72.4*

How did CC(C)(C)NC(=S)NCCc1ccccc1 do in these assays?
aSyn UTR act: -192.5*

What do the screens show for `CC(C)C[C@H](NC(=O)c1nc[nH]c1C(=O)N[C@@H](CC(C)C)C(=O)OC(C)(C)C)C(=O)OCc1ccccc1`?
aSyn UTR act: 60.6

How did N=c1n(Cc2ccccc2)c2ccccc2n1CC(O)COc1ccc(Cl)cc1Cl (stereo not given) do in these assays?
aSyn UTR act: 90.1

Results for COc1cc2sc3ccc(C#CC4(O)CCCCC4)cc3c(=O)c2cc1OC ?
aSyn UTR act: -136.6*

What do the screens show for `CCOC(=O)COn1c(=O)c(-c2ccc(C)cc2)[n+]([O-])c2ccccc21`?
aSyn UTR act: -135.9*

What do the screens show for `Cc1cc(/C=N/NC(=O)c2cccs2)c(C)n1-c1cnccn1`?
aSyn UTR act: -169.6*

How did Cc1nc2ccccn2c1C(=O)/C=C/c1ccc(F)cc1 do in these assays?
aSyn UTR act: -83.4*

How did CCOC(=O)C1(Cc2cccc(OC)c2)CCCN(C(=O)c2cc(C)[nH]n2)C1 (stereo not given) do in these assays?
aSyn UTR act: -130.5*

How did CN1/C(=C/C(=O)C2CCC2)Sc2ccccc21 do in these assays?
aSyn UTR act: -88.8*

What do the screens show for `N/C(=N\OC(=O)CSc1ccccc1)c1ccccn1`?
aSyn UTR act: -88.2*

How did Cc1oc2cc3c(C(=O)N4CCCCC4)c(C)oc3cc2c1C(=O)N1CCCCC1 do in these assays?
aSyn UTR act: -162.2*

Results for O=C1C2=C(c3ccccc31)[N+](=O)C1CCCCC1N2[O-] (stereo not given) ?
aSyn UTR act: -72.6*

How did O=C(CSc1nnc(NC(=O)c2ccccc2F)s1)NCC1CCCO1 (stereo not given) do in these assays?
aSyn UTR act: -71.7*

What do the screens show for `C/C(=C\c1ccccc1)C(=O)Nc1nc2ccc([N+](=O)[O-])cc2s1`?
aSyn UTR act: -79.1*

Results for CN(C)c1ccc(C(=O)NC2CCCc3ccccc32)cc1 (stereo not given) ?
aSyn UTR act: -71.3*

What do the screens show for `CCC1CCCCN1CCCNC(=O)Cn1c2ccccc2c2nc(=O)cc(C)n21` (stereo not given)?
aSyn UTR act: -138.9*

Results for Cn1c(N/N=C/c2cc3ccccc3nc2Cl)nc2ccccc21 ?
aSyn UTR act: -127.0*

What do the screens show for `CC1=CCC(/C=N\Nc2nnc3c(n2)[nH]c2ccccc23)CC1` (stereo not given)?
aSyn UTR act: -64.9*

How did Cc1csc2nc(CCNS(=O)(=O)c3cccs3)cn12 do in these assays?
aSyn UTR act: -141.1*

Results for CCCn1c(NCc2cccc(OC)c2O)nc2ccccc21 ?
aSyn UTR act: -82.0*

What do the screens show for `COc1ccccc1-c1nc(COc2ccc(Cl)cc2Cl)no1`?
aSyn UTR act: -203.9*

Results for Nc1c(-c2ccc(Cl)cc2)cnn1-c1cccc([N+](=O)[O-])c1 ?
aSyn UTR act: -133.8*

Results for COc1ccc(C(=O)NCCCc2ccccc2)cc1 ?
aSyn UTR act: -149.1*

What do the screens show for `C=CCOc1c(CNc2cccc(C(=O)O)c2)cccc1OC`?
aSyn UTR act: -78.2*

Results for c1ccc(-c2cc3n(c2)CCc2ccccc2-3)cc1 ?
aSyn UTR act: -135.2*

Results for O=C(Cc1c[nH]c2ccccc12)NCc1cccs1 ?
aSyn UTR act: -62.8*

What do the screens show for `CC(C)OC(=O)c1cc2ccccc2oc1=O`?
aSyn UTR act: -66.5*

How did Cc1[nH]n(-c2ccccc2)c(=O)c1/C=N/Nc1nncc(-c2ccccc2)n1 do in these assays?
aSyn UTR act: 91.2

How did O=C1C(=O)c2c(C(=O)c3ccccc3)coc2-c2ccccc21 do in these assays?
aSyn UTR act: -105.5*

What do the screens show for `CCc1c(C(=O)NC2CCCc3ccccc32)[nH]c(C)c1C(C)=O` (stereo not given)?
aSyn UTR act: 64.2

What do the screens show for `Clc1nnc(N/N=C/c2ccccc2)c2ccccc12`?
aSyn UTR act: -267.6*

How did C/C(CC(=O)Nc1cc(C)ccn1)=N\NC(=O)c1cccc(C)c1O do in these assays?
aSyn UTR act: -62.9*

What do the screens show for `COc1ccc(-c2ncc(CN3CCN(CCC(C)C)C(CCO)C3)cn2)cc1` (stereo not given)?
aSyn UTR act: -111.3*

Results for CCOc1cc(/C=C2\SC(=S)N(Nc3ccccc3)C2=O)ccc1O ?
aSyn UTR act: -164.6*

Results for C#CCn1cc(/C=N/Nc2nc3ccccc3[nH]2)c2ccccc21 ?
aSyn UTR act: -383.3*

What do the screens show for `Cc1ccc(NC(=O)c2cc(=O)c3ccccc3o2)cc1`?
aSyn UTR act: -189.6*

Results for CCOC(=O)C1CCN(C(=O)CCc2c(C)nc3cc(-c4ccccc4)nn3c2C)CC1 ?
aSyn UTR act: 66.5

How did C#CCn1c(=NC(=O)c2ccc(Cl)s2)sc2cccc(OC)c21 do in these assays?
aSyn UTR act: -79.0*

Results for COc1cc(Br)cc(/C=N/NC(=O)Cc2ccc(C(F)(F)F)cc2[N+](=O)[O-])c1O ?
aSyn UTR act: 67.5

What do the screens show for `COc1ccc(-c2nc(-c3ccc(C(=O)O)cc3)no2)cc1`?
aSyn UTR act: -90.0*

What do the screens show for `O=C(Cn1cnc2ccccc2c1=O)c1ccc(Br)cc1`?
aSyn UTR act: -153.2*

Results for Cc1ccc(/C=N/N=C/c2ccc(C)s2)s1 ?
aSyn UTR act: -199.3*

How did N/C(=N\OC(=O)Cc1ccc(-c2ccccc2)cc1)c1ccccn1 do in these assays?
aSyn UTR act: -66.2*
